Some test systems named below: SN12C renal; UO-31 renal; TK-10 renal; ACHN renal; CAKI-1 renal; A498 renal; CCRF-CEM leukemia; MOLT-4 leukemia; SR leukemia; RPMI-8226 leukemia; OVCAR-8 ovarian; OVCAR-5 ovarian; OVCAR-4 ovarian; SK-OV-3 ovarian; IGROV1 ovarian; OVCAR-3 ovarian; HS 578T breast; NCI/ADR-RES ovarian.
Common to all, as to assay: NCI-60 one-dose screen, 48 h (100 = growth as untreated, 0 = no growth, -100 = all killed)
Common to all, as to conditions: 10 µM unless noted

Where “and” joins values, the source holds several entries; their conditions need not be identical. Equal entries are not always repeated. This is part of a sample that, as a whole, favours compounds with a hit. Of some 83,000 tested, about 20% had one in any assay.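 Cell lines were cultured in 96-well plates, exposed to a single compound concentration, and assessed for percent growth 48 hours later.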 A number with no mark means an inactive call. Calls of active or inactive are those of the source. Rule for the calls: active = growth percent below 10; inactive = the rest.

For `CC(=O)c1ccc2c(c1)CCc1ccccc1-2`, the growth is 109% in the test with SN12C renal; 105% in the test on UO-31 renal; 99.9% in the test on TK-10 renal; 108% in the test with ACHN renal; 101% in the test on CAKI-1 renal; 63.1% in the test on A498 renal. For the same molecule, the growth with CCRF-CEM leukemia is 109%; in the test with MOLT-4 leukemia, 114%; in the test with SR leukemia, 103%; with RPMI-8226 leukemia, 108%; in the test on OVCAR-8 ovarian, 109%; with OVCAR-5 ovarian, 88.9%. Besides, the growth was 98.8% in the test on OVCAR-4 ovarian; 101% in the test on SK-OV-3 ovarian; 119% in the test with IGROV1 ovarian; 125% in the test with OVCAR-3 ovarian; 103% in the test with HS 578T breast; 119% in the test with NCI/ADR-RES ovarian.
Regarding `COC(=O)Nc1nc2ccc(C3(c4ccc(F)cc4)OCCO3)cc2[nH]1`, the growth in the test on SN12C renal was 41.4%; with UO-31 renal, 55.4%; in the test with TK-10 renal, 47.2%; with ACHN renal it was 41.9%; in the test on CAKI-1 renal, 40.8%; in the test with A498 renal it was 4.58% (active). For the same molecule, the growth with CCRF-CEM leukemia was 5.57% (active); in the test with SR leukemia it was 25.2%; in the test on RPMI-8226 leukemia, 10.4%; in the test with OVCAR-8 ovarian it was 21.1%; in the test with OVCAR-5 ovarian, 47.5%; in the test on OVCAR-4 ovarian it was 68.4%. In addition, the growth was 22% in the test on SK-OV-3 ovarian; 29.8% with IGROV1 ovarian; 4.74% (active) in the test on OVCAR-3 ovarian; 37.7% with HS 578T breast; 24.2% in the test on NCI/ADR-RES ovarian.
For the molecule `Oc1c(C(Nc2ccccc2)c2ccccc2)ccc2cccnc12` (stereo not drawn), the growth is 54.6% with SN12C renal; 36.9% in the test on UO-31 renal; 49.4% with TK-10 renal; 42.9% with ACHN renal; 29.1% in the test with CAKI-1 renal; 78.7% in the test on A498 renal. Also, the growth is 17.7% with CCRF-CEM leukemia; 21.2% with MOLT-4 leukemia; 27.3% in the test on SR leukemia; 37.3% in the test on RPMI-8226 leukemia; 19.8% in the test on OVCAR-8 ovarian; 33.2% in the test with OVCAR-4 ovarian. For the same molecule, the growth was 40.5% with SK-OV-3 ovarian; 41.3% in the test with IGROV1 ovarian; 24.3% in the test with OVCAR-3 ovarian; 70.4% in the test with HS 578T breast; 16.8% in the test with NCI/ADR-RES ovarian.
Take `O=C(CCc1ccccc1)ON1C(=S)NC(c2ccccc2)(c2ccccc2)C1=S`: the growth with TK-10 renal is -6.92% [100 µM] (active) and -21.7% [100 µM] (active).
`O=C1C=CC(=O)c2c(O)c(CO)c(CO)c(O)c21`: the growth in the test with SN12C renal was 101%; with TK-10 renal, 107%; in the test with ACHN renal, 95.3%; in the test with CAKI-1 renal, 93.4%; with A498 renal it was 120%; in the test with CCRF-CEM leukemia it was 78.5%. The growth in the test on MOLT-4 leukemia was 86.6%; in the test with SR leukemia, 83.3%; with RPMI-8226 leukemia, 18.2%; with OVCAR-5 ovarian, 84.8%; with OVCAR-4 ovarian it was 64.9%; in the test on SK-OV-3 ovarian, 109%. The growth with IGROV1 ovarian is 52.7%; in the test with OVCAR-3 ovarian, 98.3%; in the test on HS 578T breast, 113%.
In the case of `O=[N+]([O-])c1ccc([I+]c2ccccc2)cc1`, the growth with SN12C renal is -56.2% (active); in the test on UO-31 renal it was 46.9%; with TK-10 renal it was 3.24% (active); in the test with ACHN renal it was 64.2%; with CAKI-1 renal, 23.1%; in the test with A498 renal, 39.6%. In addition, the growth in the test on MOLT-4 leukemia was 22.9%; in the test with SR leukemia it was 17.7%; in the test on RPMI-8226 leukemia, 41.6%; in the test on OVCAR-8 ovarian, -27.6% (active); in the test with OVCAR-5 ovarian it was -85.8% (active); with OVCAR-4 ovarian, -91% (active). Also, the growth in the test on SK-OV-3 ovarian was 50.2%; in the test on IGROV1 ovarian, 43.4%; in the test with OVCAR-3 ovarian it was -15.3% (active); with HS 578T breast it was 1.04% (active); in the test on NCI/ADR-RES ovarian, 28.9%.
For the molecule `CCCCCCCCCCCC1N=C(N)N=C(N)N1c1cccc(Br)c1` (stereo not drawn), the growth was 8.08% (active) in the test with SN12C renal; 71.9% in the test with UO-31 renal; -45% (active) in the test with TK-10 renal; 80.5% with CAKI-1 renal; 76.1% in the test with A498 renal; -15.1% (active) in the test with CCRF-CEM leukemia. For the same molecule, the growth was -16.5% (active) with MOLT-4 leukemia; -29.2% (active) in the test on SR leukemia; -40% (active) in the test with RPMI-8226 leukemia; -14.6% (active) in the test with OVCAR-8 ovarian; -32.8% (active) with OVCAR-5 ovarian; 55.4% with OVCAR-4 ovarian. In addition, the growth is 32.6% with SK-OV-3 ovarian, -30.2% (active) in the test with IGROV1 ovarian, -28.6% (active) in the test with OVCAR-3 ovarian and 18.9% in the test with HS 578T breast.
As to `CN(C)c1ccc(/C=C/c2sc3ccc4ccccc4c3[n+]2C)cc1`, the growth was -54.3% (active) in the test on SN12C renal; -42.1% (active) in the test with TK-10 renal; -49.3% (active) in the test on ACHN renal; -10.9% (active) with CAKI-1 renal; -20.8% (active) in the test on A498 renal; -8.92% (active) in the test on CCRF-CEM leukemia. Also, the growth in the test on MOLT-4 leukemia was -26.7% (active); with SR leukemia it was -30.7% (active); in the test on RPMI-8226 leukemia, -26.6% (active); in the test with OVCAR-8 ovarian, -31.1% (active); in the test with OVCAR-4 ovarian, -19.9% (active); in the test with SK-OV-3 ovarian, -23.7% (active). Moreover, the growth in the test with IGROV1 ovarian was -11.2% (active); with OVCAR-3 ovarian, -63% (active); in the test with HS 578T breast, -29.1% (active); with NCI/ADR-RES ovarian, 34%.
For `CSc1nc(C)c(C(=O)CCN2CCN(c3ccccn3)CC2)s1`, the growth with SN12C renal was 97.6%; with TK-10 renal, 118%; in the test with ACHN renal, 101%; in the test on CAKI-1 renal, 100%; with A498 renal, 88.4%; in the test with SR leukemia, 94.3%. For the same molecule, the growth with RPMI-8226 leukemia was 80.1%; in the test on OVCAR-8 ovarian, 98.4%; in the test on OVCAR-5 ovarian it was 104%; with OVCAR-4 ovarian it was 97.5%; with SK-OV-3 ovarian, 102%; in the test on IGROV1 ovarian, 119%. Also, the growth in the test with OVCAR-3 ovarian was 104%; with HS 578T breast, 102%; in the test on NCI/ADR-RES ovarian it was 110%.
Consider `S=C(SSC(=S)N1CCOCC1)N1CCOCC1`, for which the growth was 99.7% with SN12C renal; 76.9% with UO-31 renal; 95.7% in the test on TK-10 renal; 98.3% in the test with ACHN renal; 79.1% in the test on CAKI-1 renal; 90.6% in the test on A498 renal. The growth in the test on CCRF-CEM leukemia was 21.9%; with MOLT-4 leukemia, 93.6%; in the test on SR leukemia, 31.4%; in the test on RPMI-8226 leukemia, 76.9%; with OVCAR-8 ovarian it was 96.8%; in the test with OVCAR-5 ovarian it was 106%. The growth in the test with OVCAR-4 ovarian was 65.7%; with SK-OV-3 ovarian, 102%; in the test on IGROV1 ovarian, 29.1%; in the test with OVCAR-3 ovarian, 74.6%; in the test with HS 578T breast, 97.7%; with NCI/ADR-RES ovarian, 106%.
With `CC(=O)OC1CC2CCC1(C)C2(C)C` (stereo not drawn), the growth in the test on SN12C renal was 98.6%; in the test with UO-31 renal it was 87.3%; in the test on TK-10 renal, 106%; in the test on ACHN renal, 96.7%; with CAKI-1 renal, 92.6%; in the test with A498 renal, 108%. The growth with CCRF-CEM leukemia is -45% (active); in the test on MOLT-4 leukemia, 112%; in the test with SR leukemia, 97.6%; in the test on RPMI-8226 leukemia it was 108%; with OVCAR-8 ovarian it was 98.9%; with OVCAR-5 ovarian, 94.9%. Also, the growth was 113% with OVCAR-4 ovarian; 111% in the test on SK-OV-3 ovarian; 106% with IGROV1 ovarian; 103% with OVCAR-3 ovarian; 103% with HS 578T breast; 108% in the test with NCI/ADR-RES ovarian.
On to `CC1=CC(=NC(=O)CBr)C=C/C1=N\S(=O)(=O)c1ccccc1`, for which the growth with SN12C renal is 14.1%; in the test with UO-31 renal it was 73.1%; in the test on TK-10 renal, 79.2%; with ACHN renal, 46.9%; with A498 renal, 97.2%; in the test with MOLT-4 leukemia, 43.7%. For the same molecule, the growth in the test with SR leukemia is 58.3%; with RPMI-8226 leukemia it was 84.5%; in the test on OVCAR-8 ovarian, 66.6%; in the test on OVCAR-4 ovarian, 50.6%; in the test on SK-OV-3 ovarian, 91.7%; with IGROV1 ovarian, -3.37% (active). In addition, the growth was 8.58% (active) in the test on OVCAR-3 ovarian, 89.1% in the test with HS 578T breast and 89.4% with NCI/ADR-RES ovarian.

Values taken from PubChem BioAssay (NCI).
